Measurements reported in PubChem BioAssay.
Activity calls are given as the source filed them.

Assays:
[1] = small molecules captured by biotinylated probe aFSTL3 – biochemical, small-molecule microarray, fluorescence 635/667, stem cell growth factor project, primary screen (AID 1064); conditions: higher = more signal;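 further: measures binding of the biotinylated anti-FSTL3 antibody to printed compounds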
[2] = binders from COS7 lysate, DM2A8 probe, primary screen, torsin A project, cell lysate, small-molecule microarray, fluorescence 635/667 (AID 1065); conditions: higher = more signal, COS7 lysate expressing mutant human TOR1A
[3] = small molecules captured by biotinylated probe aFGF2 – biochemical, small-molecule microarray, fluorescence 635/667, stem cell growth factor project, primary screen (AID 1067); conditions: higher = more signal;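 further: measures binding of biotinylated aFGF2 protein to printed compounds on slides; z-score merges feature fluorescence and signal-to-noise across triplicate slides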
[4] = small molecules captured by biotinylated probe aFGF10 – biochemical, small-molecule microarray, fluorescence 635/667, stem cell growth factor project, primary screen (AID 1071); conditions: higher = more signal;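 further: score merges 667 nm spot intensity and signal to noise from triplicate slides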
[5] = target: Neurogenic locus notch homolog protein 2 (Homo sapiens) (UniProt Q04721); test: small molecules binding Notch2 protein – biochemical, small-molecule microarray, 635 nm fluorescence, stem cell growth factors, primary screen (AID 1073); conditions: higher = more signal
Neurogenic locus notch homolog protein 2 (Homo sapiens), sequence (Q04721 whole entry, looked up, canonical isoform): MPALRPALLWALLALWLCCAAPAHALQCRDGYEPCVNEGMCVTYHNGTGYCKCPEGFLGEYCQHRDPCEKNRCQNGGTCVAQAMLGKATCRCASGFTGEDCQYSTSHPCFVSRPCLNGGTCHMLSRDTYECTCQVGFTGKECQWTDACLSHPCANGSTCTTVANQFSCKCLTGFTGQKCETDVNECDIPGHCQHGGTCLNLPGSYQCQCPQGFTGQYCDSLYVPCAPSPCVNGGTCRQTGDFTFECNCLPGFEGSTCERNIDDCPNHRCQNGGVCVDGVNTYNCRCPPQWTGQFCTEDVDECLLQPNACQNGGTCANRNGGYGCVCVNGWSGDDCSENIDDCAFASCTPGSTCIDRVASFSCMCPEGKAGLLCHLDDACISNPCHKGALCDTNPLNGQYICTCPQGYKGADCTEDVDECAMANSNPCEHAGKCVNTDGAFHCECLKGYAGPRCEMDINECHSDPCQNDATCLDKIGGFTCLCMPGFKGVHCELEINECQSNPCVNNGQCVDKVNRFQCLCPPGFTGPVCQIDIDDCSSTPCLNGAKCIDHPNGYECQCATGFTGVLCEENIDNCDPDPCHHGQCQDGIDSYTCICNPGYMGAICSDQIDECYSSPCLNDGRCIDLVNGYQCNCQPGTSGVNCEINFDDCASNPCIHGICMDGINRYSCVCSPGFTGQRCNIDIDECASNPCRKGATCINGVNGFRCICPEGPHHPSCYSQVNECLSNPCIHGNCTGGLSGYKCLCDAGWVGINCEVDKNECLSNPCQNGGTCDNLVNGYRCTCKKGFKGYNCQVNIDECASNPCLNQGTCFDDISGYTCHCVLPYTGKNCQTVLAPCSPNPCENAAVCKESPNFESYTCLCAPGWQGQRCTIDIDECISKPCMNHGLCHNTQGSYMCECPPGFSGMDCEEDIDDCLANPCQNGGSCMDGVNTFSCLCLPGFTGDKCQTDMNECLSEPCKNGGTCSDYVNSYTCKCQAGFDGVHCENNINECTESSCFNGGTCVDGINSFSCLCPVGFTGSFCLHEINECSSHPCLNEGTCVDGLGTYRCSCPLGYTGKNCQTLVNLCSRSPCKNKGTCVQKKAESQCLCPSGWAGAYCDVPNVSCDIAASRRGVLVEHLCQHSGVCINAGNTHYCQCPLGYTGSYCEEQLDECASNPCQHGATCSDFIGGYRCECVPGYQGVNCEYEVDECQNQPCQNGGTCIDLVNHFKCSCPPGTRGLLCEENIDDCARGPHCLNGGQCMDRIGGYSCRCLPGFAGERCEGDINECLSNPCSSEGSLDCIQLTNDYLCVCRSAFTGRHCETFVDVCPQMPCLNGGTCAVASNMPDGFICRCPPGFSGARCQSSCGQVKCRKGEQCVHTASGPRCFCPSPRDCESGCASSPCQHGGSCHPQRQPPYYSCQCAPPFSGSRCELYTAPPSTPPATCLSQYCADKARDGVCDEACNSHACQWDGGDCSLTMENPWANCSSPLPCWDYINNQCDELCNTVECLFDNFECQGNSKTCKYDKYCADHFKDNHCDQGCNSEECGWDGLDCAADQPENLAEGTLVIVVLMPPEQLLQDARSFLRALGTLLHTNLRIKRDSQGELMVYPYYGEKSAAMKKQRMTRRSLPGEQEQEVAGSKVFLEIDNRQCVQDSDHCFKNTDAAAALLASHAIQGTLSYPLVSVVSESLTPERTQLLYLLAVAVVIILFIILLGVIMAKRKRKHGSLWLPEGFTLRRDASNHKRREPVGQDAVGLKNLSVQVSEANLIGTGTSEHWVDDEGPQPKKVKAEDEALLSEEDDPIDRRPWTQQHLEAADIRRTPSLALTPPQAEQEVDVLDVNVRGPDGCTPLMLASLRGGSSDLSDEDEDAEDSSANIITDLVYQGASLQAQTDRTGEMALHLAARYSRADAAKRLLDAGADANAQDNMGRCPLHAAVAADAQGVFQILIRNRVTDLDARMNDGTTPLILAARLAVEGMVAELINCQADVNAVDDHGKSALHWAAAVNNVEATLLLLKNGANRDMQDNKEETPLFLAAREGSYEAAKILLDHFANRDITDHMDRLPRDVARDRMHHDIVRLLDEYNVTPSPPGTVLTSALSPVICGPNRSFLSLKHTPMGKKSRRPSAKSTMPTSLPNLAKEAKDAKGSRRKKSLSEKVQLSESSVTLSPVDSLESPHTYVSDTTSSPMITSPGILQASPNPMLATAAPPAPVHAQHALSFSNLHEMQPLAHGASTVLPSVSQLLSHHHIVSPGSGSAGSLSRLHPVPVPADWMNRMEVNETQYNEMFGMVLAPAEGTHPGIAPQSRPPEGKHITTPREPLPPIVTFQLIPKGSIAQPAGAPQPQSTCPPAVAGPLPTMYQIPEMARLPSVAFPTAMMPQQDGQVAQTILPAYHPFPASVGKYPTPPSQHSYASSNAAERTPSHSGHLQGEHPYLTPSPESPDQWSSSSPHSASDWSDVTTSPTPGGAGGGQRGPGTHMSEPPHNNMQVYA

[6] = target: Pro-neuregulin-1, membrane-bound isoform (Homo sapiens) (UniProt Q02297); test: small molecules binding neuregulin-1 protein – biochemical, small-molecule microarray, fluorescence 635/667, psychiatric disease protein project, primary screen (AID 1075); conditions: NRG1 binding, 635 nm fluorescence, higher = more signal;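 further: score combines 667 nm spot fluorescence with signal to noise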
Pro-neuregulin-1, membrane-bound isoform (Homo sapiens), sequence (Q02297 whole entry, looked up, the tested form may be a part, canonical isoform): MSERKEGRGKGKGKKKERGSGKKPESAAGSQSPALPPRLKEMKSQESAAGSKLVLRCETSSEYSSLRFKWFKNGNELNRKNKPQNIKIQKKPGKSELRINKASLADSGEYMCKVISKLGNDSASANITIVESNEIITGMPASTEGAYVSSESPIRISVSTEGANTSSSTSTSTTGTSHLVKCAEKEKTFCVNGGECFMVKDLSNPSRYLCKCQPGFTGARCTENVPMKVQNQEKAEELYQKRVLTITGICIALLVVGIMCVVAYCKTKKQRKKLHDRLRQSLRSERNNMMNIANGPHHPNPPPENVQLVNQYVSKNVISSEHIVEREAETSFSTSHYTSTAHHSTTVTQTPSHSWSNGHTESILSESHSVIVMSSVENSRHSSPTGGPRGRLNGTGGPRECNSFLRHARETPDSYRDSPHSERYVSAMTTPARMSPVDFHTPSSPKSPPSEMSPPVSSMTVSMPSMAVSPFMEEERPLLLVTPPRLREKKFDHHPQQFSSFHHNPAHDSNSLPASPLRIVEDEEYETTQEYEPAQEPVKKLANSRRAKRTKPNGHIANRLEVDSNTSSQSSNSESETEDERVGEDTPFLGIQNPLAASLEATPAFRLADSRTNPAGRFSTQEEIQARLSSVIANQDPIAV

[7] = system: Neuregulin-1 EGF-like domain; test: small molecules binding NRG1 EGF domain – biochemical, small-molecule microarray, 635 nm fluorescence, primary screen (AID 1081); conditions: higher = more signal;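 further: binding of the protein to compounds printed on small-molecule microarray slides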
[8] = FRG1 expression reporter modulators in myotubes – cell-based, C2C12 myotubes, firefly/Renilla luciferase, luminescence, FRG1 inhibition for FSHD, primary screen (AID 1084); conditions: FRG1 promoter luciferase, higher = more signal, called active from +8 up or from −8 down
[9] = small molecules captured by biotinylated probe aFST – biochemical, small-molecule microarray, fluorescence 635/667, stem cell growth factor project, primary screen (AID 1086); conditions: higher = more signal;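 further: score merges 667 nm fluorescence with signal-to-noise of each printed compound spot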
[10] = binders of probe aHhip on microarray, primary screen, stem cell growth factor project, biochemical, small-molecule microarray, fluorescence 635/667 (AID 1087); conditions: higher = more signal;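 further: score merges spot fluorescence at 667nm with spot signal to noise ratio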

In the case of `CCOC(=O)C[C@H]1[C@H](OC(=O)c2ccccc2-c2ccccc2)[C@@H](NC(=O)c2ccccc2)c2cc(OCCCO)ccc2N1C(=O)Cc1ccc(OC)cc1`, the composite z-score [1] is reported as -0.205, the composite z-score [2] is reported as -0.0688 and the composite z-score [3] is reported as -0.0569. For the same compound, the composite z-score [4] was 0.149, the composite z-score [5] was 0.585 and the composite z-score [6] was -0.323. The composite z-score [7] was -0.191, the z-score [8] was 0.57 (inactive) and the composite z-score [9] was -0.0579. It also gave a composite z-score [10] of -0.204.

In the case of `C=C(COC)/C(=C/C[C@@H](OC(=O)c1ccncc1)c1cccc(OCCO)c1)c1cc(C(=O)OC)ccc1OC`, the composite z-score [1] is reported as -0.278, the composite z-score [2] is reported as 0.525 and the composite z-score [3] is reported as -0.0428. For the same compound, the composite z-score [4] was 1.06, the composite z-score [5] was 0.426 and the composite z-score [6] was -0.142. The composite z-score [7] was 1.38, the z-score [8] was -3.79 (inactive) and the composite z-score [9] was -0.0671. The composite z-score [10] was -0.156.

With `CO[C@H]1O[C@H](CO)[C@@H](OC(=O)c2ccc(Br)cc2)[C@@H]2OC(=O)[C@H](Cc3cccc(Br)c3)C/C=C/C[C@@H](Cc3cccc(Br)c3)C(=O)O[C@@H]12` the composite z-score [1] was 0.174, the composite z-score [2] was 0.665 and the composite z-score [3] was 0.0376. For the same compound, the composite z-score [4] was 1.12, the composite z-score [5] was 1.43 and the composite z-score [6] was 1.43. For the same compound, the composite z-score [7] was 1.06, the z-score [8] was 0.374 (inactive) and the composite z-score [9] was 0.551. It also gave a composite z-score [10] of 0.319.

With `CCOC(=O)C[C@H]1[C@H](OC(=O)Cc2ccc3c(c2)OCO3)[C@@H](NC(=O)c2ccccc2)c2cc(OCCCO)ccc2N1C(=O)c1ccccc1` the composite z-score [1] was -0.23, the composite z-score [2] was 0.122 and the composite z-score [3] was -0.0687. It also gave a composite z-score [4] of 0.346, a composite z-score [5] of 0.228 and a composite z-score [6] of -0.109. For the same compound, the composite z-score [7] was 0.895, the z-score [8] was -1.73 (inactive) and the composite z-score [9] was 0.0452. The composite z-score [10] was -0.0237.

`COC(=O)[C@]1(Cc2ccccc2N=[N+]=[N-])N=C(c2ccc(OCCCO)cc2)O[C@@H]1c1ccccc1` showed a composite z-score [1] of 1.3, a composite z-score [2] of 0.517 and a composite z-score [3] of 0.0132. For the same compound, the composite z-score [4] was -0.152, the composite z-score [5] was -0.0515 and the composite z-score [6] was 0.358. The composite z-score [7] was 0.929, the z-score [8] was -0.237 (inactive) and the composite z-score [9] was 0.182. It also gave a composite z-score [10] of 0.0291.

For `CC1CC/C=C\[C@H]2OC34C=CCN(Cc5ccccc5)C(=O)[C@H]3N(CCO)C(=O)[C@@H]4C2C(=O)O1` (stereo not given in full), the composite z-score [1] was 0.767, the composite z-score [2] was 2.2 and the composite z-score [3] was -0.0662. It also gave a composite z-score [4] of 1.1, a composite z-score [5] of -0.821 and a composite z-score [6] of 1.86. For the same compound, the composite z-score [7] was 1.51, the z-score [8] was 0.781 (inactive) and the composite z-score [9] was -0.253. The composite z-score [10] was -0.0994.

`COC(=O)[C@H]1N=C(c2ccc(OCCCO)cc2)O[C@H]1c1ccccc1CN=[N+]=[N-]` showed a composite z-score [1] of 1.03, a composite z-score [2] of -0.872 and a composite z-score [3] of 0.0544. For the same compound, the composite z-score [4] was -0.202, the composite z-score [5] was -0.525 and the composite z-score [6] was 0.526. For the same compound, the composite z-score [7] was 0.591, the z-score [8] was 4.14 (inactive) and the composite z-score [9] was 0.906. It also gave a composite z-score [10] of 0.334.

Compound `[N-]=[N+]=NCc1ccccc1C[C@]1(C(=O)NCCN2CCOCC2)N=C(c2ccc(OCCCO)cc2)O[C@H]1c1ccccc1` has a composite z-score [1] of 0.081, a composite z-score [2] of 0.205 and a composite z-score [3] of -0.0085. It also gave a composite z-score [4] of 0.713, a composite z-score [5] of 0.0617 and a composite z-score [6] of 1.32. The composite z-score [7] was 1.26, the z-score [8] was -0.849 (inactive) and the composite z-score [9] was 0.632. The composite z-score [10] was -0.0296.

With `CCCN1C(=O)[C@@]2(Cc3ccccc3)N=C(c3ccc(OCCCO)cc3)O[C@H]2c2ccccc21` the composite z-score [1] was -0.0679, the composite z-score [2] was 0.802 and the composite z-score [3] was -0.047. For the same compound, the composite z-score [4] was 0.186, the composite z-score [5] was 0.498 and the composite z-score [6] was 0.602. For the same compound, the composite z-score [7] was 1.12, the z-score [8] was -1.25 (inactive) and the composite z-score [9] was -0.0754. It also gave a composite z-score [10] of -0.0573.

With `CN(C)CCCN1C(=O)[C@@]2(Cc3ccccc31)c1ccccc1C(=O)N(Cc1ccccc1)[C@H]2c1ccc(CO)cc1` the composite z-score [1] was -0.0277, the composite z-score [2] was 0.115 and the composite z-score [3] was -0.0861. It also gave a composite z-score [4] of -0.492, a composite z-score [5] of -0.639 and a composite z-score [6] of 0.466. The composite z-score [7] was -0.226, the z-score [8] was 0.878 (inactive) and the composite z-score [9] was 1.02. The composite z-score [10] was -0.0994.

For `COc1cc(NN2C(C(O)c3ccc(I)cc3)C=CC3C(=O)N(C)C(=O)C32)cc(OC)c1OC` (stereo not given), the composite z-score [1] was 0.495, the composite z-score [2] was -0.363 and the composite z-score [3] was -0.0207. It also gave a composite z-score [4] of 0.0488, a composite z-score [5] of 1.52 and a composite z-score [6] of 1.96. For the same compound, the composite z-score [7] was 1.14, the z-score [8] was 0.777 (inactive) and the composite z-score [9] was -0.0647. For the same compound, the composite z-score [10] was -0.0237.

For `Cc1ccc(S[C@]2(C(=O)NCc3ccccc3)CC(=O)N(C3Cc4ccccc4C3)[C@@H]2c2ccc(CO)cc2I)cc1`, the composite z-score [1] was -0.0093, the composite z-score [2] was 0.247 and the composite z-score [3] was -0.123. It also gave a composite z-score [4] of -0.257, a composite z-score [5] of -0.312 and a composite z-score [6] of 1.64. For the same compound, the composite z-score [7] was -0.185, the z-score [8] was -1.73 (inactive) and the composite z-score [9] was -0.134. For the same compound, the composite z-score [10] was -0.246.

For `COC(=O)[C@@]1(Cc2ccc(OC)cc2)[C@H]2c3cc(C(=O)N4CCCC4)n(CCF)c3C[C@H]2CN1C(=O)c1ccccc1`, the composite z-score [1] was 3.09, the composite z-score [2] was -0.334 and the composite z-score [3] was 0.972. For the same compound, the composite z-score [4] was 1.44, the composite z-score [5] was 1.66 and the composite z-score [6] was 2.27. For the same compound, the composite z-score [7] was 1.43, the z-score [8] was 1.37 (inactive) and the composite z-score [9] was 3.23. It also gave a composite z-score [10] of 3.

With `CN(C)C(=O)[C@@]1(Cc2ccccc2N=[N+]=[N-])N=C(c2ccc(OCCCO)cc2)O[C@H]1c1ccccc1N=[N+]=[N-]` the composite z-score [1] was 0.982, the composite z-score [2] was 1.2 and the composite z-score [3] was 0.125. For the same compound, the composite z-score [4] was 0.765, the composite z-score [5] was 1.51 and the composite z-score [6] was 1.46. The composite z-score [7] was 0.73, the z-score [8] was -0.325 (inactive) and the composite z-score [9] was 1.53. For the same compound, the composite z-score [10] was 0.28.
